# From PubChem
# Tau fluor counter: Counterscreen qHTS for Inhibitors of Tau Fibril Formation, Fluorescence Polarization; tau K18 P301L Alexa594 fluorescence, heparin fibrillization; Potency, µM (highest dose often 57.7 µM), without a hit: top-dose activity change, negative = decrease; 280,000 tested, 0.93% active; AID 1463, 2008; further: nearly all actives have a fitted effect of over 55% in size
#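 Human K18 P301L tau (15 uM unlabeled plus 0.24 uM Alexa 594-labeled, final) in 100 mM sodium acetate pH 7 was mixed with compound and 20 uM heparin and incubated 6 hr at 37 C.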
# PLK1 PBD block: qHTS for Inhibitors of PLK1-PDB (polo-like kinase 1 - polo-box domain): Primary Screen; 360,000 tested, 2.8% active; Serine/threonine-protein kinase PLK1 (Homo sapiens), P53350; Potency, µM, without a hit: max response, negative = inhibition, most hits filed as inhibitors; Plk1 PBD binding of FITC phosphopeptide, fluorescence polarization; further: series mostly up to about 57 µM; nearly all actives have a fitted effect of over 65% in size
# Target sequence (P53350 whole entry, looked up, the tested form may be a part): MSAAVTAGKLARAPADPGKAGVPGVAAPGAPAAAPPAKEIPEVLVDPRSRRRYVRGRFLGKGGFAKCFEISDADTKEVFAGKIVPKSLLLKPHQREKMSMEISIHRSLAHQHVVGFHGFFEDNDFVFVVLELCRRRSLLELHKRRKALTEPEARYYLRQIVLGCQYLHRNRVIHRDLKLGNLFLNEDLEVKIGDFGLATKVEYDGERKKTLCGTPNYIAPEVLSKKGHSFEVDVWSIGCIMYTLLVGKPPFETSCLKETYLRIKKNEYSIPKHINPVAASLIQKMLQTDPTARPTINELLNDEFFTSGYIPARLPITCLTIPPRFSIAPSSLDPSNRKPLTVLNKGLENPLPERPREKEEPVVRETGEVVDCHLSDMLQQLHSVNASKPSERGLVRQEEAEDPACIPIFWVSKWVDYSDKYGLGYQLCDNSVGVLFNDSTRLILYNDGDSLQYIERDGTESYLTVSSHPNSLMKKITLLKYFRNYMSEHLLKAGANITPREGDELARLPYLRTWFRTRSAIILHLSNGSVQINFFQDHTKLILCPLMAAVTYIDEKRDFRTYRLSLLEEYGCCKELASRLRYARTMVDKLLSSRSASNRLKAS
# Tau ThT inhib: qHTS for Inhibitors of Tau Fibril Formation, Thioflavin T Binding. Microtubule-associated protein tau (Homo sapiens), P10636. recombinant tau K18 P301L (four-repeat tau fragment), heparin-induced fibrillization, ThT fluorescence. Potency, µM (titrated, usually from 57.4 µM), inactives show at the highest dose activity, negative = inhibition, hits mostly inhibitors. 270,000 tested, 2.1% active; further: nearly all actives have a fitted effect of over 55% in size
#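 Recombinant human tau K18 fragment […] carrying P301L, 15 uM unlabeled plus 0.24 uM Alexa 594-labeled, was fibrillized with 20 uM heparin in 100 mM sodium acetate pH 7 for 6 hr at 37 C; 30 uM ThT fluorescence read after 1 hr.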
# Tau FP inhib: qHTS for Inhibitors of Tau Fibril Formation, Fluorescence Polarization | K18 P301L tau heparin fibrillization, Alexa594 FP, 6 h | 280,000 tested, 0.39% active | AID 1468, 2008 | Potency, µM (highest dose often 57.7 µM), without a hit: at the highest dose activity, negative = inhibition, usual class: inhibitors; further: nearly all actives have a fitted effect of over 55% in size
#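 Human tau K18 […] P301L fragment, 15 uM unlabeled plus 0.24 uM Alexa 594-labeled tau (final), with compound and 20 uM heparin in 100 mM sodium acetate pH 7; 6 hr at 37 C, then Alexa 594 FP read.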
# VDR inhibitor: Inhibitors of the vitamin D receptor (VDR): qHTS; VDR-SRC2-3 peptide fluorescence polarization, 2 h; Potency, µM, inactives show max response, negative = inhibition, most hits filed as inhibitors; 400,000 tested, 0.93% active; AID 504847, 2011
#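 After 23 nl compound addition and a short centrifugation, plates sat for 2 hours at ambient temperature; polarization of fluorescence then indicated loss of VDR binding to peptide SRC2-3.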
# Sfp PPTase inh: qHTS Assay for Inhibitors of Bacillus subtilis Sfp phosphopantetheinyl transferase (PPTase); 4'-phosphopantetheinyl transferase ffp (Bacillus subtilis), Q9F4F7; AID 1490, 2009; Biochemical Sfp PPTase activity, qHTS; 310,000 tested, 3.5% active; Potency, µM, without a hit: largest response in the series, negative = inhibition, usual class: inhibitors;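 further: the enzyme is Sfp with the accession as filed and its product quenches rhodamine fluorescence; 0% = enzyme reaction without inhibitor and -100% = no enzyme wells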
#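 Step 1, compound plus 15 nM Sfp-PPTase, 15 min, room temperature. Step 2, add rhodamine-CoA (5 uM) and BHQ-2-YbbR (12.5 uM). Step 3, read 525/598 nm fluorescence at 0 and 30 min.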
# An asterisk follows results filed as active; u = inconclusive; x = no result given; [ ] = another dose, or the depositor's remark. Hits are enriched below; roughly 6% of the tested compounds scored in any of these assays. The call rests on the fitted dose curve; in most records, active means well fitted curve in the direction sought with a large enough effect; inconclusive means small, poorly fitted or top-dose-only effect, or another doubt; inactive means no such curve, though single readings can be large; an effect the other way counts as inactive or inconclusive. Unless noted, on the % scale 0 is the no-effect control and ±100 the full control effect; potency means the concentration at half of the fitted maximal effect.
SMILES,Tau fluor counter,PLK1 PBD block,Tau ThT inhib,Tau FP inhib,VDR inhibitor,Sfp PPTase inh
Cc1ccc(OC(=S)Nc2ccc(O)cc2)cc1,-26%,u,16µM*,u,10%,-13%
CCOc1ccc(-c2csc(N)c2C(=O)OC)cc1,u,7.9µM*,u,2%,u,45µM*
O=C1C2C3C=CC(C3)C2C(=O)N1c1ccc2c(c1)OCO2 (stereo not drawn),u,-2%,32µM*,u,3%,0%
CCOC(=O)CC1(NC(=O)C2CCC(=O)N(Cc3ccccc3F)C2)CCCCC1 (stereo not drawn),x,27µM*,x,x,u,18%
COc1ccccc1OC(=O)c1cc2ccccc2oc1=O,x,-8%,x,x,4%,22%
O=[N+]([O-])c1ccc(NNC(=S)Nc2ccc(F)cc2)cc1,u,12µM*,13µM*,2%,u,2.5µM*
Cc1cccc(C=CC(=O)c2ccccc2)c1,x,-12%,x,x,45µM*,x
CCOC(=O)c1cnc(Cc2ccccc2)[nH]c1=O,x,-6%,x,x,9%,10%
COc1ccc(-c2cn(CC[C@@H]3CC[C@H](NC(=O)Cc4ccccn4)[C@@H](CO)O3)nn2)cc1,x,-22%,x,x,x,x
CCSC1(SCC)N=C(N)C2(C#N)C(c3ccc(F)cc3)C12C#N (stereo not drawn),-10%,9.5µM*,u,-3%,89µM*,-21%
COC(=O)[C@H]1[C@H]2C[C@@H]3c4[nH]c5cc(OC)ccc5c4CCN3C[C@H]2C[C@@H](OC(=O)c2ccc(N)cc2)[C@@H]1OC,u,1%,14µM*,-4%,4%,10%
C=CCc1c(C)[nH]c2c(OC)cccc2c1=S,-7%,-2%,-15%,-10%,1%,13µM*
COc1cc2oc(=O)cc(-c3ccc(-c4ccc(CO)cc4)cc3)c2c(OC)c1OC,-26%[81.3 µM],-13%,-16%[81.4 µM],-9%[81.3 µM],-9%,-11%
CCC(C(=O)N1CCN(c2ccccc2F)CC1)n1nc(C)c2sc3ccccc3c2c1=O (stereo not drawn),-7%,x,-8%,-10%,5%,x
Cc1cc(/C=C2\SC(=S)N(C)C2=O)c(C)n1-c1ccc(O)cc1,8.9µM*[quencher],-9%,6.3µM*,u,-15%,-1%
CC(C)c1nc2ccc(C(=O)NCc3ccc(F)cc3)cc2o1,4%,x,6%,-6%,8%,x
CCc1cc(=O)n2c([nH]c3ccccc32)c1C#N,-18%,-1%,u,8%,4%,6%
Cn1cnnc1SCCNS(=O)(=O)c1cccc([N+](=O)[O-])c1,x,-4%,x,x,4%,12%
Cc1cc(C)c2cc(CN(Cc3ccc4c(c3)OCO4)Cc3nnnn3Cc3ccco3)c(=O)[nH]c2c1,-6%,-10%,-10%,3%,14%,14µM*
O=[N+]([O-])c1ccc(/C=N/NC(=S)Nc2ccc(Cl)cc2Cl)s1,u,-9%,u,6%,2%,56µM*
Cc1ccc(NNC(=O)Nc2ccc(Cl)cc2)nn1,-4%,6µM*,x,u,18µM*,8.9µM*
CCc1cccc2c(C(=O)CN3C(=O)N(C)C4(CCCCC4)C3=O)c[nH]c12,x,-7%,x,x,-7%,x
Oc1ccc(N2CCN(C(c3ccccn3)c3nnnn3C3CCCC3)CC2)cc1 (stereo not drawn),-16%,-5%,u,-2%,-2%,18µM*
Cc1cc(N2CCN(C)CC2)nc2ccc(NC(=O)c3ccc4c(c3)OCO4)cc12,u,1%,u,14%,-7%,-1%
CCc1ccc2oc(-c3cc(N)ccc3Cl)nc2c1,14µM*[quencher],-7%,u,10%,3%,4%
SMILES,Tau fluor counter,PLK1 PBD block,Tau ThT inhib,Tau FP inhib,VDR inhibitor,Sfp PPTase inh
Cc1ccc(-c2nc3ccccc3o2)cc1NC(=O)c1cccc2c(Cl)cccc12,-9%,x,-5%,-7%,-17%,x
COc1ccccc1Nc1ccc(N)cc1,u,-21%,16µM*,u,-3%,-15%
O=C(NC(c1ccccc1)c1ccsc1)C1CCN(CCOc2ccc(Cl)cc2Cl)CC1 (stereo not drawn),x,-9%,x,x,x,x
Cc1cccc(NC2=NC(C)(C)N=C(N)N2)c1C,-2%,4%,-2%,-3%,25µM*,8%
CC(C)CSC1=NSC2=NC(=O)/C(=C\c3coc4ccccc4c3=O)C(=N)N12,u,17µM*,28µM*,u,79µM*,-20%
Oc1c(C2=NCCNC(C(F)(F)F)=C2)ccc2ccccc12,u,-10%,6.3µM*,u,22%,-23%
O=C(Nc1nc2ccccc2s1)c1ccc(N2CCCCC2)c([N+](=O)[O-])c1,u,-5%,4.5µM*,-14%,-8%,-27%
O=C1NCCCC2c3cc(O)c4ccccc4c3OC12N1CCCCC1 (stereo not drawn),u,x,13µM*,u,x,20µM*
CSc1ncccc1C(=O)N1CCCC(N2CCN(c3ccccc3C)CC2)C1 (stereo not drawn),x,5%,x,x,x,x
O=C(O)CN(CC(=O)O)Cc1cc2c(-c3ccccc3C(=O)O)c3cc(CN(CC(=O)O)CC(=O)O)c(=O)cc-3oc2cc1O,-7%,x,u,22µM*,u,56µM*
O=C(CN1C(=O)COc2ccc(S(=O)(=O)N3CCCCCC3)cc21)Nc1cccc(Cl)c1,u,x,-2%,u,-1%,x
CNCCCOc1ccc(C)cc1OC,-10%,-10%,-6%,-10%,-5%,45µM*
CSC1=NSC2=NC(=O)/C(=C\c3coc4ccccc4c3=O)C(=N)N12,u,27µM*,14µM*,u,u,-4%
COc1ccc(C(=O)NCc2c(C)oc(C)c2C(=O)O)cc1,x,1%,x,x,-1%,6%
Cc1c(CC(=O)O)c(=O)oc2cc3occ(-c4ccc(F)cc4)c3cc12,x,2%,x,x,2%,40µM*
CCOC(=O)C1/C(=N\O)CC(C)(O)C(C(=O)OCC)C1c1ccc(OC)c(OC)c1 (stereo not drawn),6%,-7%,2%,2%,17%,7%
COc1ccc(C(=O)N/C(=C\c2ccco2)C(=O)OCc2ccco2)cc1,-13%,-8%,x,-2%,3%,7%
O=C(c1ccc2c3c(cccc13)CC2)C1CCCN(Cc2cccnc2)C1 (stereo not drawn),-9%,-13%,-14%,-1%,-6%,-8%
